The list is not random: actives were taken first. Their share in the collection is about 12%.
BAZ2B block = BAZ2B (human) inhibition. Q9UIF8. AlphaScreen BAZ2B-H3K14Ac peptide displacement. Potency, µM (top dose mostly 114 µM), without a hit: at the highest dose activity change, negative = inhibition, actives largely listed as inhibitors. 360,000 compounds, 4.4% hits; further: on the % scale 0 is the no-effect control and ±100 the full control effect; nearly all actives have a fitted effect of over 60% in size
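Multi-concentration screen (max 110 uM) measuring displacement of acetylated histone H3 peptide from BAZ2B by AlphaScreen, using 50 nM protein, 50 nM peptide and 10 ug/mL streptavidin donor plus Ni-chelate acceptor beads.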
JMJD2A Tudor = inhibitors of human JMJD2A Tudor domain | O75164 | AlphaScreen JMJD2A-Tudor / H3K4me3 peptide binding | Potency, µM (series often up to 114 µM), for the others: at the highest dose activity change, negative = inhibition, usual class: inhibitors | 390,000 compounds, 4.4% hits | AID 504339; further: on the % scale 0 is the no-effect control and ±100 the full control effect; nearly all actives have a fitted effect of over 50% in size
HP1b chromo inh = blocks HP1-beta chromodomain binding to methylated histone tails | P83916 | AlphaScreen HP1-beta / biotin-H3K9me3 peptide binding | Potency, µM (highest dose often 114 µM), inactives show at the highest dose activity change, negative = inhibition, hits mostly inhibitors | 390,000 compounds, 0.56% hits | AID 540317; further: nearly all actives have a fitted effect of over 70% in size
Target sequence (P83916 whole entry, looked up): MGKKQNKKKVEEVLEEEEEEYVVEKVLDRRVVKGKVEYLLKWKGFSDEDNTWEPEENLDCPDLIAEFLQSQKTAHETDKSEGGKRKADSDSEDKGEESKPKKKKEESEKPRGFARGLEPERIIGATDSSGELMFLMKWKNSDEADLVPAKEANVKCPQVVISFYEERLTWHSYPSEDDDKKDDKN
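AlphaScreen: HP1-beta (50 nM) preformed 30 min with biotin-H3(1-18)K9me3 peptide (50 nM) in PBS pH 7.4, 0.01% Tween-20. Compound added for 30 min at RT, then streptavidin donor/nickel chelate acceptor beads (10 ug/mL) for 30 min.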
G9a block = inhibitors of human histone lysine methyltransferase G9a; Q96KQ7; Potency, µM (highest dose often 102 µM), for inactives: at the highest dose activity, negative = inhibition, actives largely listed as inhibitors; 350,000 compounds, 8.8% hits; G9a H3K9 monomethylation, AlphaScreen, 2 h; further: on the % scale 0 is the no-effect control and ±100 the full control effect; nearly all actives have a fitted effect of over 75% in size
Target sequence (Q96KQ7 913-1193 limits assumed): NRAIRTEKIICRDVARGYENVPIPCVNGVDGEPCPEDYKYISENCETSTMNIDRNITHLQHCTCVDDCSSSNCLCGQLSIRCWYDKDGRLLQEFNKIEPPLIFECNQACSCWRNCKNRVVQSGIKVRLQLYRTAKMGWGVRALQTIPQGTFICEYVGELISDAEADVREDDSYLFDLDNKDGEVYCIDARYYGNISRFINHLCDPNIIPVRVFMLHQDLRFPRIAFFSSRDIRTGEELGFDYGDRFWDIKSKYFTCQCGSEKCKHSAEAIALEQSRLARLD
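Readings reflect AlphaScreen signal from monomethyl-H3K9 antibody detection. HMT at 20 nM; substrate b-H3K9 500 nM; cofactor SAM 20 uM; 2 h RT reaction; compounds tested as titrations in qHTS with 15 min preincubation.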
L3MBTL1 inh = L3MBTL1 (human) inhibition. AlphaScreen L3MBTL1–H3K9me1 peptide binding. Potency, µM (top dose mostly 57.1 µM), for inactives: top-dose activity, negative = inhibition, usual class: inhibitors. 230,000 compounds, 0.66% hits. AID 485360; further: on the % scale 0 is the no-effect control and ±100 the full control effect; nearly all actives have a fitted effect of over 60% in size
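Read-out is AlphaScreen signal from streptavidin donor and nickel chelate acceptor beads (10 ug/mL final each) bridging L3MBTL1 (50 nM) and biotinylated K9-monomethylated H3(1-15) peptide (75 nM), after 30 min compound exposure at room temperature.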
Sfp PPTase inh = Sfp phosphopantetheinyl transferase inhibition | Q9F4F7 | Biochemical Sfp PPTase activity, qHTS | Potency, µM, for the others: largest response in the series, negative = inhibition, most hits filed as inhibitors | 310,000 compounds, 3.5% hits;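 further: the enzyme is Sfp with the accession as filed and its product quenches rhodamine fluorescence; 0% = enzyme reaction without inhibitor and -100% = no enzyme wells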
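Step 1, compound plus 15 nM Sfp-PPTase, 15 min, room temperature. Step 2, add rhodamine-CoA (5 uM) and BHQ-2-YbbR (12.5 uM). Step 3, read 525/598 nm fluorescence at 0 and 30 min.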
* = called active by the depositor; ? = inconclusive; · = no result shown; [ ] = dose if it differs, or a comment. The call rests on the fitted dose curve; in most records, active means well fitted curve in the direction sought with a large enough effect; inconclusive means small, poorly fitted or top-dose-only effect, or another doubt; inactive means no such curve, though single readings can be large; an effect the other way counts as inactive or inconclusive. Potency means the concentration at half of the fitted maximal effect.

SMILES	BAZ2B block	JMJD2A Tudor	HP1b chromo inh	G9a block	L3MBTL1 inh	Sfp PPTase inh
COc1ccc(CNC(=O)C2=C(C)C(=O)OC23CCCCC3)cc1	-4.6%	-18.7%	8.7%	11.2µM*	·	·
CC(=O)Nc1c2c(nn1-c1cccc(Cl)c1)CS(=O)(=O)C2	-10.5%[57.1 µM]	-2.5%	24.2%	-3.3%	·	19.9%
COCCn1nnnc1C(C(C)C)N1CCN(C(=O)c2ccco2)CC1 (configuration not stated)	-0.8%	44.7µM*	0.5%	-2.7%[12.7 µM]	·	22.6%
O=C(Oc1ccc(C(=S)N2CCOCC2)cc1)c1cc([N+](=O)[O-])cc([N+](=O)[O-])c1	-26.7%	-31.8%	39.8%	35.5µM*	·	-4.0%
O=C(Oc1ccc(C(=S)N2CCOCC2)cc1)c1ccccc1[N+](=O)[O-]	-9.8%	-26.9%	-4.5%	·	-10.4%	-13.7%
COc1cccc(Cn2c(-c3nonc3NC(C)=O)nc3ccccc32)c1	-3.9%	-11.6%	24.3%	3.6%[59 µM]	·	·
C#CCOCCOCCOCCNc1nc(N2CCN(C(=O)C([C@@H](C)O)n3cc([C@@H](N)CCCCN)nn3)CC2)nc(N2CCN(C(=O)[C@H](CCCCN)n3cc([C@@H](N)[C@H](C)CC)nn3)CC2)n1 (some centres not stated)	·	?	87.9%	·	-6.1%	·
CCOC(=O)c1cc(-c2ccccc2)n(CCC(=O)N2CCN(c3ccc(OC)cc3)CC2)c1C	25.1µM*	?	?	?	?	-1.4%
CCn1c(=O)c(C(=O)Nn2c(C)nc3ccccc3c2=O)c(O)c2ccccc21	50.1µM*	-9.0%	36.6%	9.9%[59 µM]	-2.8%	16.2%
CCOC(=O)C(=O)Nc1nnc(C2CCCCC2)s1	-13.7%	-7.9%	-9.9%	8.91µM*	·	?
COc1ccc(Cn2c(=O)c3cccnc3n(CC(=O)Nc3c(C)cc(C)cc3C)c2=O)cc1	-4.0%	1.8%	36.4%	9.2%[59 µM]	·	·
COc1c2c(cc3c1C(c1c(O)c4ccccc4oc1=O)N(C)CC3)OCO2 (configuration not stated)	·	·	·	·	·	-7.2%
O=c1/c(=C\c2ccc3c(c2)OCO3)sc2n1CCCN=2	1.0%	-16.2%	-0.4%	-9.1%	5.3%	6.7%
O=C(/C=C\c1ccco1)Oc1cccc2cccnc12	31.6µM*	?	-12.0%	-46.6%	·	?
CCC1(c2ccccc2)NC(=O)N(CC(=O)N(C)CC(=O)Nc2ccc(F)c(F)c2F)C1=O (configuration not stated)	-4.0%	-8.2%	2.7%	2.7%[0.501 µM]	-2.3%	·
COc1ccc(-c2cc(=O)oc3c(C)c(OCC(=O)N(C)C)ccc23)cc1	-20.9%	-19.3%	15.7%	?	·	-2.7%
N[C@]1(C(=O)O)CCc2cc(P(=O)(O)O)ccc21	·	·	·	·	·	-2.7%
CCOC(=O)Cc1csc(NS(=O)(=O)c2ccccc2)n1	-4.0%[57.1 µM]	-16.0%	17.7%	8.6%	5.7%	24.1%
Cc1ccc(/C=C2/NC(=O)N(Cc3ccccc3F)C2=O)o1	3.1%	?	-6.8%	31.6µM*	-3.0%	14.1µM*
CCN1CCN(CCCN(Cc2ccco2)C(=S)Nc2ccc(Cl)cc2)CC1	-9.2%	-23.4%	-11.7%	?	2.5%	10.1%
Clc1cccc(Cl)c1C1Nc2cccc3cccc(c23)N1	25.1µM*	44.7µM*	?	15.8µM*	14.1µM*	?
O=C(Nc1ccc(OCc2cc(=O)n3c4c(sc3n2)CCCC4)cc1)c1ccccc1	3.7%	8.6%	32.1%	10.1%[59 µM]	·	·
O=C(NC(=S)NNC(=O)c1cccs1)c1ccco1	79.4%[57.1 µM]	2.2%	33.3%	?	50.2%	79.4µM*
CC(C)(C)n1cnc2cc(NS(=O)(=O)c3ccccc3)ccc21	7.6%	-16.1%	36.7%	-39.3%[12.7 µM]	-0.8%	2.5%
COc1ccc(NCc2ccc([N+](=O)[O-])s2)cc1	50.1µM*	56.2µM*	?	7.94µM*	?	-25.0%
SMILES	BAZ2B block	JMJD2A Tudor	HP1b chromo inh	G9a block	L3MBTL1 inh	Sfp PPTase inh
S=C(/N=c1/sccn1Cc1ccccc1)NC1CC1	56.2µM*	-31.8%	1.6%	50.1µM*	·	-11.6%
Cc1ccccc1NC(=O)N1CCc2cc(S(=O)(=O)N3CCC(C)CC3)ccc21	3.1%	-4.0%	49.5%	-2.0%[59 µM]	·	·
Cc1ccc(OC(=O)c2cc(-c3ccc4c(c3)OCCO4)on2)c(C)c1	11.3%	26.8%	62.5%	22.8%[59 µM]	·	·
Cn1ccc(NS(=O)(=O)c2cc(Br)ccc2Br)n1	4.0%	0.0%	30.7%	0.3%[12.7 µM]	-1.3%	·
COc1ccc2ccc3c(c2c1)N=CC1(O3)N(C)c2ccccc2C1(C)C (configuration not stated)	-10.1%	44.7µM*	?	5.62µM*	31.6µM*	-3.7%
CCc1ccc(-n2cc(-c3ccc([N+](=O)[O-])cc3)[nH]c2=S)cc1	-36.2%	-24.3%	8.7%	?	-7.3%	-17.3%
COC(=O)[C@@]1(Cc2ccc(F)cc2)[C@H]2c3cc(C(=O)N4CCCC4)n(CCSCCO)c3C[C@H]2CN1C(=O)c1ccccc1	·	·	·	·	·	5.6%
CCCCn1c(=O)[nH]c(=O)c2c1nc(-c1ccc3ccccc3c1)n2CC	-13.0%	-9.8%	17.8%	5.9%	-5.0%	9.0%
Cc1ccc(C2C3=C(CCCC3=O)N=C3c4ccccc4C(=O)C32)cc1 (configuration not stated)	28.2µM*	-21.2%	?	44.7µM*	-18.5%	-15.9%
Cc1ccc(-c2noc(CN(C)C(=O)c3ccc(Br)o3)n2)cc1	?	-2.8%	?	50.1µM*	-1.6%	·
COC(=O)c1ccccc1NC(=O)Cc1nc(-c2ccccc2)sc1-c1ccc(C)cc1	-2.9%	-12.4%[57.1 µM]	46.2%	44.7µM*	-2.0%	-17.3%
O=C(Nc1cccc2[nH]ncc12)NS(=O)(=O)c1ccccc1	?	-4.7%	37.5%	39.8µM*	·	-14.6%
CC1(C)CC(=O)C(CC2CCCCC2=O)C(=O)C1 (configuration not stated)	1.1%	-19.7%	36.3%	31.1%[59 µM]	4.6%	12.0%
CCOc1cc(N2CCOCC2)c(OCC)cc1NC(=O)COc1ncnc2ccccc12	?	-17.8%	10.7%	?	·	1.8%
O=C(NCCCN1CCN(c2ccccc2)CC1)c1sc2ncccc2c1-n1cccc1	?	?	-16.0%[57 µM]	-30.2%[59 µM]	·	·
CC1CCN(c2oc(-c3cccs3)nc2S(=O)(=O)c2ccc(Cl)cc2)CC1	?	?	?	7.94µM*	·	·
Cc1sc2nc3c(SC(C)C(=O)O)cc(C(=O)c4ccccc4O)cn3c(=O)c2c1C (configuration not stated)	?	-31.7%	-13.4%	50.1µM*	-3.5%	50.1µM*
Cc1cccc(N(Cc2ccccc2)C(=O)c2ccc(F)c(S(=O)(=O)N3CCOCC3)c2)c1	-10.3%	-23.4%	19.3%	0.5%	1.7%	·
